Results published in publication PMC5540273 (PLoS ONE, 2017).

How the values were obtained:
Conditions in all cases: concentration: 1 μM, replicates: in singlicate; n = 1
[1] = system: SRPK2
[2] = system: SRPK3
[3] = system: STK16
[4] = system: STK33
[5] = system: STK35
[6] = system: STK36
[7] = system: STK39
[8] = system: SYK
[9] = system: SgK110
[10] = system: T1, TAK1
T1 construct: gene MAP3K7
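Also: KINOMEscan kinase panel screen.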

SMILES | %Inh [1] | %Inh [2] | %Inh [3] | %Inh [4] | %Inh [5] | %Inh [6] | %Inh [7] | %Inh [8] | %Inh [9] | %Inh [10]
Nc1ncnc2occ(-c3ccc4c(c3)CCN4C(=O)Cc3cc(F)ccc3F)c12 [GSK2645446] | 0% | 0% | 0% | 0% | 0% | 0% | 0% | 0% | 0% | 17%
O=c1cc(N2CCOCC2)nc2n(Cc3ccccc3F)ccn12 [GSK2297428] | 0% | 0% | 0% | 0% | 0% | 0% | 0% | 21% | 0% | 0%
Cc1c(Cn2c3ccccc3n3c(=O)cc(N4CCOCC4)nc23)cccc1C(F)(F)F [GSK2306394] | 0% | 0% | 11% | 6% | 0% | 0% | 0% | 5% | 0% | 0%
O=C(Nc1n[nH]c2nc(-c3cccs3)c(Br)cc12)C1CC1 [SB-735297] | 0% | 8% | 0% | 0% | 0% | 12% | 7% | 10% | 0% | 6%
Cl.Cl.Cl.N#Cc1ccc(CCNc2nccc(-c3cccc(CN4CCNCC4)c3)n2)cc1 [GSK2137462] | 0% | 0% | 22% | 100% | 0% | 0% | 0% | 9% | 23% | 4%
CNCc1ccc2nc(NC(=O)c3ccc(C(C)(C)C)cc3)cn2c1 | 5% | 0% | 0% | 1% | 0% | 11% | 42% | 2% | 9% | 20%
COC(=O)C(Cc1ccccc1)NC(=O)NC1CCN(c2ccnc(Nc3ccc(F)cc3)n2)C1 (centres unmarked) [GSK1379714] | 38% | 0% | 19% | 8% | 0% | 31% | 10% | 34% | 0% | 0%
CC(C)c1cc(-c2ccc3c(N)n[nH]c3c2)nc(N)n1 [GSK2250882] | 0% | 29% | 21% | 0% | 0% | 0% | 0% | 0% | 0% | 1%
COc1ccc(CSc2nnc(-c3ccc4ncsc4c3)o2)cc1C(F)(F)F | 0% | 0% | 15% | 0% | 0% | 0% | 0% | 0% | 25% | 0%
COc1ccc(-c2coc3ccc(-c4nnc(C)o4)cc23)cc1 | 0% | 0% | 21% | 0% | 0% | 13% | 0% | 17% | 52% | 0%
COC(=O)c1cccc(NC(=O)NC2CCN(c3ccnc(Nc4ccc(OC)cc4)n3)C2)c1 (centres unmarked) [GSK1379746] | 28% | 0% | 8% | 0% | 0% | 0% | 5% | 0% | 0% | 0%
COc1ccc(Nc2nccc(-c3ccc(NC(=O)c4cc5cc(F)ccc5[nH]4)cc3)n2)cc1 [GSK1229496] | 14% | 7% | 2% | 0% | 0% | 0% | 0% | 8% | 0% | 0%
Cc1cccc2c(-c3ccncn3)c(-c3ccc(F)cc3)nn12 [GW515532] | 0% | 14% | 0% | 0% | 27% | 0% | 0% | 0% | 0% | 0%
CSc1ccc(-c2nc3n(c2-c2ccncc2)CCC3)cc1 [SKF-105561] | 25% | 0% | 4% | 11% | 3% | 16% | 0% | 18% | 0% | 0%
CN1c2ccc(-c3ccc(C(N)=O)cc3)cc2-c2[nH]ncc2S1(=O)=O | 8% | 0% | 1% | 0% | 12% | 0% | 3% | 26% | 0% | 31%
CC(=O)c1c(C)c2cnc(Nc3ccn(C)n3)nc2n(C2CCCC2)c1=O | 0% | 0% | 55% | 0% | 5% | 0% | 0% | 0% | 0% | 11%
O=C1NC(=O)C(c2ccc(Cl)cc2)=C1Nc1ccc(O)cc1 [SB-340867] | 18% | 0% | 0% | 0% | 0% | 11% | 0% | 4% | 50% | 0%
